For one sequence, binding signal results are on record in article PMC7862700, “An all-to-all approach to the identification of sequence-specific readers for epigenetic DNA modifications on cytosine”.

What all share (test): DAPPL (digital affinity profiling via proximity ligation, sequencing); 10 mM Tris-HCl pH 7.5, 50 mM NaCl, 1 mM DTT, 4% glycerol, room temperature, 30 min; GST-TFs on glutathione beads, 16-mer random dsDNA library, 0.1% formaldehyde crosslink after washing; high values mean tight binding
The target of one assay is T1, FLI1 (Homo sapiens, UniProt Q01543 1-452).
T1 sequence: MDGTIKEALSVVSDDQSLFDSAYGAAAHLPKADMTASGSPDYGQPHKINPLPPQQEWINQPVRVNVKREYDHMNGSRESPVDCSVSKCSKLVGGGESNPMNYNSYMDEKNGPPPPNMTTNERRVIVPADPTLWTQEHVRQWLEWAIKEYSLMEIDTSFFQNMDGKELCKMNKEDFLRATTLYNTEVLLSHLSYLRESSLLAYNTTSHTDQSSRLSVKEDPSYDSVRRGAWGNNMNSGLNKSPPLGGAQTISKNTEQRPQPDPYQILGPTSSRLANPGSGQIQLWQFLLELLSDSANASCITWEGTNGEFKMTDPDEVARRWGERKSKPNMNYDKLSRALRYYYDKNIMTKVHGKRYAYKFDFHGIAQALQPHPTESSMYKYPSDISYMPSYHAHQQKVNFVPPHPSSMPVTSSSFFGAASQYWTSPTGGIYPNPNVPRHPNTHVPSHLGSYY
As to conditions: protein: recombinant; tags: N-terminal GST; dsDNA, one strand shown. The procedure, abridged:
(§1)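 Pools were built from human transcription factors expressed in yeast as GST fusions, captured on glutathione beads and DNA-barcoded, along with a tag-only sample. Incubation with 200 nmole of a 16-mer random double-stranded DNA library lasted 30 min at room temperature in Tris/NaCl/DTT/glycerol buffer, and was followed by washing, 0.1% formaldehyde crosslinking, proximity ligation, PCR amplification and Illumina NextSeq500 sequencing. Binding signal is the quotient of each hexamer's read frequency for a factor and its frequency for the tag-only sample.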

Another assay has as its target T2, ELK1 (Homo sapiens, UniProt P19419 1-428).
T2 sequence: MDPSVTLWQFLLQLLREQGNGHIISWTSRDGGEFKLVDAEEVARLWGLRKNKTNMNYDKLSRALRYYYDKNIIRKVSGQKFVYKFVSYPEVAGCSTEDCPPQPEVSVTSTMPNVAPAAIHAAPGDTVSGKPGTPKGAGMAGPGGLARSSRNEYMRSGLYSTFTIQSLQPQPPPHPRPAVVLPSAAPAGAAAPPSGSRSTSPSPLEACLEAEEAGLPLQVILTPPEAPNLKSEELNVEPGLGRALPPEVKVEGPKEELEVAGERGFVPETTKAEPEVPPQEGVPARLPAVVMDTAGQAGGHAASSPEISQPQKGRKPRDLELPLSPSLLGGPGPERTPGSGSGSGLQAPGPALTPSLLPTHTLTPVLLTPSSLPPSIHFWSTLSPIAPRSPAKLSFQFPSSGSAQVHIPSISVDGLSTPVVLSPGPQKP
The following applies: protein: recombinant; tags: N-terminal GST; dsDNA, one strand shown. In short, it runs like this: as §1

For a further assay, the target named is T3, GABPA (Homo sapiens, UniProt Q06546 1-454).
T3 sequence: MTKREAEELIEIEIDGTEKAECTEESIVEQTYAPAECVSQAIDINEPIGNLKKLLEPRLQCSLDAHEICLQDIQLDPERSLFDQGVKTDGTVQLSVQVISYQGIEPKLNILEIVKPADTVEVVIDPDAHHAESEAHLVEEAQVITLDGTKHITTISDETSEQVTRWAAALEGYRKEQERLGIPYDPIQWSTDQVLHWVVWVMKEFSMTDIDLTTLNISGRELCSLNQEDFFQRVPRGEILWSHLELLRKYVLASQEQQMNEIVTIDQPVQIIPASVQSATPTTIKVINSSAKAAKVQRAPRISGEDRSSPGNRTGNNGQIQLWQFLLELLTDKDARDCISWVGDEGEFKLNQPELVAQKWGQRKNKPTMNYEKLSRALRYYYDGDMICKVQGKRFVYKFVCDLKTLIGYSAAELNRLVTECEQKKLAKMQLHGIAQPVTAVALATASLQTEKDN
As to conditions: protein: recombinant; tags: N-terminal GST; dsDNA, one strand shown. The procedure, abridged:
as §1

In another assay the target is T4, ERG (Homo sapiens, UniProt P11308 1-479).
T4 sequence: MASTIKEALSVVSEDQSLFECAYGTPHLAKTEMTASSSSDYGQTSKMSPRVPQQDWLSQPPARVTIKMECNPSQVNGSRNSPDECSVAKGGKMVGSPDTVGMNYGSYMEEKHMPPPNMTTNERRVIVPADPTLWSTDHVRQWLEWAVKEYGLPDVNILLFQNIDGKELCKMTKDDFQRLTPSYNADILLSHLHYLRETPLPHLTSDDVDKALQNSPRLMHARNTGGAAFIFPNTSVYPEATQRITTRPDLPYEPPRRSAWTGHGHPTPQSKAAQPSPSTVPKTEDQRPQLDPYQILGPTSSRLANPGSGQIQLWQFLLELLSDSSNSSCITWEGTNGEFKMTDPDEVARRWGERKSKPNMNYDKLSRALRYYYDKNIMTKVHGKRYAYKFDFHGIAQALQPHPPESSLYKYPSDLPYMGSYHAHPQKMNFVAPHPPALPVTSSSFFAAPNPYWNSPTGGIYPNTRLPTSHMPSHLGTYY
The following applies: protein: recombinant; tags: N-terminal GST; dsDNA, one strand shown. The procedure, abridged: as §1

Another assay concerns the target ELF1 (Homo sapiens, UniProt P32519 1-619). The following applies: protein: recombinant; tags: N-terminal GST; dsDNA, one strand shown. In short, it runs like this: as §1
The target of the next assay is T5, EHF (Homo sapiens, UniProt Q9NZC4 1-300).
T5 sequence: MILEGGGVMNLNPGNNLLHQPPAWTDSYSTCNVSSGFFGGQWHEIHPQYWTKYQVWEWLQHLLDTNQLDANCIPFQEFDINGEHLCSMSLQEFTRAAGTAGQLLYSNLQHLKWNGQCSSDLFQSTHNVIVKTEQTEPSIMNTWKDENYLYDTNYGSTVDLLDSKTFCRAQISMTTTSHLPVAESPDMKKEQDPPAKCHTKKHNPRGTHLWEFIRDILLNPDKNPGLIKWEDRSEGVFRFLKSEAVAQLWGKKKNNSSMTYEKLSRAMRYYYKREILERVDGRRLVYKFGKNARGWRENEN
The following applies: protein: recombinant; tags: N-terminal GST; dsDNA, one strand shown. In short, it runs like this: as §1

In the next assay the target is SPI1 (Homo sapiens, UniProt P17947 1-270). The following applies: protein: recombinant; tags: N-terminal GST; dsDNA, one strand shown. In short, it runs like this:
as §1

A further assay deals with SPIB (Homo sapiens, UniProt Q01892 1-262). The following applies: protein: recombinant; tags: N-terminal GST; dsDNA, one strand shown. In short, it runs like this:
as §1

The target in the next assay is T6, ELK3 (Homo sapiens, UniProt P41970 1-407).
T6 sequence: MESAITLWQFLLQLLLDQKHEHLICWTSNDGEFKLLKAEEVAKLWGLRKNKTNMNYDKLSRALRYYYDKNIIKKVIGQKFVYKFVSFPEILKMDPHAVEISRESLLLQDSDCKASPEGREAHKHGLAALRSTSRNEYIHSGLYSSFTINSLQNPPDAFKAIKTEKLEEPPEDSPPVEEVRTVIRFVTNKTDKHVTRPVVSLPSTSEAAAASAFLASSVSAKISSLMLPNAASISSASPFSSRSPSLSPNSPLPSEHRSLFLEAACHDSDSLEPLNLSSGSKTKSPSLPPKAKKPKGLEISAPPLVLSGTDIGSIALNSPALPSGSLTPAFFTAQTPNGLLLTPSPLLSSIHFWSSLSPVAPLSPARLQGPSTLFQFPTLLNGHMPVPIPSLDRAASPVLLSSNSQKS
As to conditions: protein: recombinant; tags: N-terminal GST; dsDNA, one strand shown. In short, it runs like this:
as §1

The target in the next assay is T7, FEV (Homo sapiens, UniProt Q99581 1-238).
T7 sequence: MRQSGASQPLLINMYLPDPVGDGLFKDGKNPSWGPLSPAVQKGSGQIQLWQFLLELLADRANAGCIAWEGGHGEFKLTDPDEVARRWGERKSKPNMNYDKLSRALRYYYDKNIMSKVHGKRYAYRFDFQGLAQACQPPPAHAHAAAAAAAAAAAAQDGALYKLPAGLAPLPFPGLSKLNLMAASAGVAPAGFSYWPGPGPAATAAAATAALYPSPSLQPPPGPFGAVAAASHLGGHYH
As to conditions: protein: recombinant; tags: N-terminal GST; dsDNA, one strand shown. In short, it runs like this:
as §1

A further assay addresses ETV5 (Homo sapiens, UniProt P41161 1-510). As to conditions: protein: recombinant; tags: N-terminal GST; dsDNA, one strand shown. The procedure, abridged: as §1
A further assay deals with HSF1 (Homo sapiens, UniProt Q00613 1-529). The following applies: protein: recombinant; tags: N-terminal GST; chain copies: 3; dsDNA, one strand shown. In short, it runs like this:
as §1

The target of a further assay is T8, SPIC (Homo sapiens, UniProt Q8N5J4 1-248).
T8 sequence: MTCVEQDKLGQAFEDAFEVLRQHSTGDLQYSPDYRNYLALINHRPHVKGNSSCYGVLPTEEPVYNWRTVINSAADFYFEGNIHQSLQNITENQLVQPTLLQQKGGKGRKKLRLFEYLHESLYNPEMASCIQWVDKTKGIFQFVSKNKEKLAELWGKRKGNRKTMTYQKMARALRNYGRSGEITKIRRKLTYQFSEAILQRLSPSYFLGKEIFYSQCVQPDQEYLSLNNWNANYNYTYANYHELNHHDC
The following applies: protein: recombinant; tags: N-terminal GST; dsDNA, one strand shown. In short, it runs like this: as §1

Another assay deals with ELF4 (Homo sapiens, UniProt Q99607 1-663). As to conditions: protein: recombinant; tags: N-terminal GST; dsDNA, one strand shown. The procedure, abridged:
as §1

Another assay deals with T9, ELK4 (Homo sapiens, UniProt P28324-2 1-405).
T9 sequence: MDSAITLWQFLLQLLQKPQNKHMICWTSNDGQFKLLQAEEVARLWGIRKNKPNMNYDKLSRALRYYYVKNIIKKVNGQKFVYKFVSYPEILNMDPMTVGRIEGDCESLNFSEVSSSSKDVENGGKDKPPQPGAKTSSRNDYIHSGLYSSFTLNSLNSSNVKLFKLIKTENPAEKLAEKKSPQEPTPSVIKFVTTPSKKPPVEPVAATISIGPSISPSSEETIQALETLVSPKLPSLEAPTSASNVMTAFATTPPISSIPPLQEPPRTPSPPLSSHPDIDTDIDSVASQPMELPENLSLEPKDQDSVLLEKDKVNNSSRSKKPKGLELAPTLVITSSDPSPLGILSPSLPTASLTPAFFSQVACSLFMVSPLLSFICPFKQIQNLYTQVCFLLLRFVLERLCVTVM
As to conditions: protein: recombinant; tags: N-terminal GST; dsDNA, one strand shown. The procedure, abridged:
as §1

In a further assay the target is T10, ETV2 (Homo sapiens, UniProt O00321 1-342).
T10 sequence: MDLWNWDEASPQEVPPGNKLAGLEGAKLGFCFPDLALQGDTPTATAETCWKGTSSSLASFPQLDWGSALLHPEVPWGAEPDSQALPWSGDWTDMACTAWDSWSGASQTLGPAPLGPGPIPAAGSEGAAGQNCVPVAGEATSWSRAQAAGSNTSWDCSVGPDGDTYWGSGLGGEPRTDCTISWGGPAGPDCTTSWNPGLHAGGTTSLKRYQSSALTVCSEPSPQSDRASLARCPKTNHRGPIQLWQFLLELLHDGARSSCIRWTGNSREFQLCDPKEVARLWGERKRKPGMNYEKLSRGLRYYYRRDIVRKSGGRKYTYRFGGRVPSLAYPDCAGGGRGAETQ
As to conditions: protein: recombinant; tags: N-terminal GST; dsDNA, one strand shown. The procedure, abridged: as §1

The target in the next assay is T11, ELF3 (Homo sapiens, UniProt P78545 1-371).
T11 sequence: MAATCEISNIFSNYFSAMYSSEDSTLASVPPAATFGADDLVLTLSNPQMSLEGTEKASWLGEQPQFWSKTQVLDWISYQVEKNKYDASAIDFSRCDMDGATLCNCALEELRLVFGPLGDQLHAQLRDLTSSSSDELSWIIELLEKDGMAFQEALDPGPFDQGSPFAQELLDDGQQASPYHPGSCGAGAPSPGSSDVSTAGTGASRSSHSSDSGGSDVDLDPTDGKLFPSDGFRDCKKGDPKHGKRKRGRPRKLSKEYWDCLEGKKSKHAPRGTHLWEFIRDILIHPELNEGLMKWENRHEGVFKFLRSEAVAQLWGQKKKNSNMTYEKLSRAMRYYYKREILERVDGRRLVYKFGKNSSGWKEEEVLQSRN
As to conditions: protein: recombinant; tags: N-terminal GST; dsDNA, one strand shown. The procedure, abridged:
as §1

The next assay concerns the target CRX (Homo sapiens, UniProt O43186 1-299). The following applies: protein: recombinant; tags: N-terminal GST; dsDNA, one strand shown. The procedure, abridged:
as §1

For another assay, the target named is ETV1 (Homo sapiens, UniProt P50549 1-477). As to conditions: protein: recombinant; tags: N-terminal GST; dsDNA, one strand shown. In short, it runs like this: as §1
ETV1, sequence (P50549 whole entry): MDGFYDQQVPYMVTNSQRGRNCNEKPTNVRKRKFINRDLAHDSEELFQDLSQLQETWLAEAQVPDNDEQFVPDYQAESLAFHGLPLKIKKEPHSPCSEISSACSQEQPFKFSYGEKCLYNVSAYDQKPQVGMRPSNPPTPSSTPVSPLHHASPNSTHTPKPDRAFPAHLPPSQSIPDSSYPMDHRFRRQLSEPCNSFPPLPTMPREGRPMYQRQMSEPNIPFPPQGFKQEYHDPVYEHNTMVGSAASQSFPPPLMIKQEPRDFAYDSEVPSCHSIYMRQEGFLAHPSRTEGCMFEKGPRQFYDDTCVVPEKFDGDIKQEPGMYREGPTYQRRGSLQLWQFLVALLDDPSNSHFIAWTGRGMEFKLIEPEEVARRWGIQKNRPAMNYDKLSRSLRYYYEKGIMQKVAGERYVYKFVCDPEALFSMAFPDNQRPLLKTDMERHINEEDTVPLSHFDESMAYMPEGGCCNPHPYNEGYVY

CRX, sequence (O43186 whole entry): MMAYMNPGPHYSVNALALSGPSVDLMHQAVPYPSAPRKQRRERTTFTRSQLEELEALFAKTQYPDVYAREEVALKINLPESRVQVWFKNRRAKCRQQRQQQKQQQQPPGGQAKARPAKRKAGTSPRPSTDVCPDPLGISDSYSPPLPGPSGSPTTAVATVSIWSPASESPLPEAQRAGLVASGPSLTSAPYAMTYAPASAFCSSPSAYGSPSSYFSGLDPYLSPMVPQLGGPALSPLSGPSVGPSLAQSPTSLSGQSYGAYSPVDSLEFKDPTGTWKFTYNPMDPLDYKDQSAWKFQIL
HSF1, sequence (Q00613 whole entry): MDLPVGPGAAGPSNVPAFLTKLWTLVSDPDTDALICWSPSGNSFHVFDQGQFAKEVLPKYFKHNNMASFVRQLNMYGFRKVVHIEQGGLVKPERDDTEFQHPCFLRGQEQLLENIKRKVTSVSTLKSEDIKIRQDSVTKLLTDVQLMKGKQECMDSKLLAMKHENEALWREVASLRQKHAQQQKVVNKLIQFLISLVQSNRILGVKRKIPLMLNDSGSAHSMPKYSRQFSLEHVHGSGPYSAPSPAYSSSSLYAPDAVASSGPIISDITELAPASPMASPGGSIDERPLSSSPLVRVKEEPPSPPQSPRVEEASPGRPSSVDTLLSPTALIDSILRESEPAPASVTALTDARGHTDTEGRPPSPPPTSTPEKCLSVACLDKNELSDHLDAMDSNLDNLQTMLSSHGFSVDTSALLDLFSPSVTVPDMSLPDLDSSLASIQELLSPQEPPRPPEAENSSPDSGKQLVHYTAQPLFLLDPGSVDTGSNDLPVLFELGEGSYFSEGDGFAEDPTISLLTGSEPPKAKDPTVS
SPIB, sequence (Q01892 whole entry): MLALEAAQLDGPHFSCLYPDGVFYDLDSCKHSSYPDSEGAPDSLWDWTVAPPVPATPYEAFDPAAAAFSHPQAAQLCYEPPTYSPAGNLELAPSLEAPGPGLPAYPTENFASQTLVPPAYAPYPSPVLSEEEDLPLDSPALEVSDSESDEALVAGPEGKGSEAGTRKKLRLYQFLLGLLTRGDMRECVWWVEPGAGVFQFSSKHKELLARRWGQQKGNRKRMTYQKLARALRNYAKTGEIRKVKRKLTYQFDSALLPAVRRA
ELF1, sequence (P32519 whole entry): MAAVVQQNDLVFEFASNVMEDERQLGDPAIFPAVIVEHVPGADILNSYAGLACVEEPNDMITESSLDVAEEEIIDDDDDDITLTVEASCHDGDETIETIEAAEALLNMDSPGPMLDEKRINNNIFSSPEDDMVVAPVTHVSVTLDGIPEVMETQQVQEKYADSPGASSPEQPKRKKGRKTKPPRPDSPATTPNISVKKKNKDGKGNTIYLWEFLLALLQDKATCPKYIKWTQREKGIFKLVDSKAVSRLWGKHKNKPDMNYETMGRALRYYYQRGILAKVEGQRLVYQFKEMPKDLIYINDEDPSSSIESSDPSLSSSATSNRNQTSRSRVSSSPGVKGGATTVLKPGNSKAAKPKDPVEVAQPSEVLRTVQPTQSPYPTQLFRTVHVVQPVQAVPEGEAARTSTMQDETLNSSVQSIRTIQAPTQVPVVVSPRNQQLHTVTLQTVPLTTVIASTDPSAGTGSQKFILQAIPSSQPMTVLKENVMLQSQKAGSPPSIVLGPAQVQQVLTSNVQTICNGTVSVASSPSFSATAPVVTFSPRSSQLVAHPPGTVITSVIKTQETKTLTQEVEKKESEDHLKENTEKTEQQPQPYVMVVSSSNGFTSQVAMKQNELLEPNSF
ETV5, sequence (P41161 whole entry): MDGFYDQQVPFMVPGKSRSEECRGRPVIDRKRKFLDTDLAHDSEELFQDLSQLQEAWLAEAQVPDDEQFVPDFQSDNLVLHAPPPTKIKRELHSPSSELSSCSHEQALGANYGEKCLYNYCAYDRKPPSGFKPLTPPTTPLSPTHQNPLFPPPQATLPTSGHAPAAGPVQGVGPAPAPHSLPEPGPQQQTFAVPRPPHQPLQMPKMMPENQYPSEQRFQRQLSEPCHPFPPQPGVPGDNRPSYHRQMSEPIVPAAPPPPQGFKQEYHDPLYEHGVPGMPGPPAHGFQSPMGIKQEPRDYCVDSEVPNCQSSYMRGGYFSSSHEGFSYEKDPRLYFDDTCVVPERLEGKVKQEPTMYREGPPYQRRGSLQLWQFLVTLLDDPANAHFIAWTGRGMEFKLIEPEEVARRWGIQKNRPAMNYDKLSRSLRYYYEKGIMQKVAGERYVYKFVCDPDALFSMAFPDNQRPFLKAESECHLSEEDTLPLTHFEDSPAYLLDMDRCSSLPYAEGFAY
ELF4, sequence (Q99607 whole entry): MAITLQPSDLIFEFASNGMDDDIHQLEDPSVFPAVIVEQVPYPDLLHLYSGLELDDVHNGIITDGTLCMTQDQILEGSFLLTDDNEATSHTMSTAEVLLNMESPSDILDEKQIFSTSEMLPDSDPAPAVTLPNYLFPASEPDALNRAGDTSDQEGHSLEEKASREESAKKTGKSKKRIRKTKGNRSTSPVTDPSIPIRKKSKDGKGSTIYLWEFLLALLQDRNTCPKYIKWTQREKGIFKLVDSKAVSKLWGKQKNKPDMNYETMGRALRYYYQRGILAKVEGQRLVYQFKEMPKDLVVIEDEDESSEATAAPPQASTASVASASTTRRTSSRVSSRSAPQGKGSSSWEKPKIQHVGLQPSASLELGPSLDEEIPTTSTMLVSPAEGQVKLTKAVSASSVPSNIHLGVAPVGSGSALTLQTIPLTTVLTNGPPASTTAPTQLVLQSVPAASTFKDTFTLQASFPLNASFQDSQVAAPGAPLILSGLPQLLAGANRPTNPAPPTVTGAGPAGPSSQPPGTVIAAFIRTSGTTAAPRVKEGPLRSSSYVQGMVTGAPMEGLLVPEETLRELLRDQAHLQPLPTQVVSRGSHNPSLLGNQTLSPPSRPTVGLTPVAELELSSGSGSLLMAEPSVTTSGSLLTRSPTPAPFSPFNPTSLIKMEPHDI

Turning to GCCGAT, the binding signal with FLI1 was 1.14 fold enrichment (6-mer frequency, TF over GST control); in the assay with ELK1, 1.09 fold enrichment (6-mer frequency, TF over GST control); with GABPA, 1.21 fold enrichment (6-mer frequency, TF over GST control); with ERG it was 1.03 fold enrichment (6-mer frequency, TF over GST control); with ELF1 it was 1.03 fold enrichment (6-mer frequency, TF over GST control); with EHF, 1.01 fold enrichment (6-mer frequency, TF over GST control). Further, the binding signal with SPI1 is 1.12 fold enrichment (6-mer frequency, TF over GST control); in the assay with SPIB, 1.07 fold enrichment (6-mer frequency, TF over GST control); with ELK3, 1.08 fold enrichment (6-mer frequency, TF over GST control); in the assay with FEV, 1.11 fold enrichment (6-mer frequency, TF over GST control); in the assay with ETV5, 1.11 fold enrichment (6-mer frequency, TF over GST control); with HSF1 it was 1.13 fold enrichment (6-mer frequency, TF over GST control). For the same sequence, the binding signal is 1.03 fold enrichment (6-mer frequency, TF over GST control) with SPIC; 1.16 fold enrichment (6-mer frequency, TF over GST control) with ELF4; 1.13 fold enrichment (6-mer frequency, TF over GST control) with ELK4; 1.13 fold enrichment (6-mer frequency, TF over GST control) with ETV2; 1.02 fold enrichment (6-mer frequency, TF over GST control) with ELF3; 1.46 fold enrichment (6-mer frequency, TF over GST control) with CRX. The binding signal with ETV1 was 1.07 fold enrichment (6-mer frequency, TF over GST control).
